Data taken from PubChem BioAssay (NCATS).
Results filed as inconclusive are left out. The source made the active and inactive calls. Calls come from the whole dose curve; as a rule, active = well fitted cell-killing curve with a large enough effect; inconclusive = small, poorly fitted or top-dose-only effect, or effect the other way; inactive = flat fitted curve, though single readings scatter.

What was measured:
Test in all cases: Primary qHTS to identify gynecologic anti-cancer compounds using libraries of approved drugs and bioactive compounds (AID 1345084); note: nearly all actives have a fitted effect of over 55% in size
C33A = conditions: Gynecologic cancer cell panel viability, ATPlite luminescence, 48 h; series mostly up to 57.5 µM
How it was run: (§1)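 In this quantitative HTS, cell killing is estimated from loss of ATP-dependent luciferase light. Cells see five compound concentrations over a 48 h exposure.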

CAOV3 = conditions: Gynecologic cancer cell panel viability, ATPlite luminescence, 48 h; series mostly up to 57.5 µM
How it was run: as §1

CASKI = conditions: Gynecologic cancer cell panel viability, ATPlite luminescence, 48 h; series mostly up to 57.5 µM
How it was run: as §1

Es-2 = conditions: Gynecologic cancer cell panel viability, ATPlite luminescence, 48 h; series mostly up to 57.5 µM
How it was run: as §1

HeLa = conditions: Gynecologic cancer cell panel viability, ATPlite luminescence, 48 h; series mostly up to 57.5 µM
How it was run: as §1

Hek293T = conditions: Gynecologic cancer cell panel viability, ATPlite luminescence, 48 h, control line for the selectivity index; series mostly up to 57.5 µM
How it was run: as §1

JEG-3 = conditions: Gynecologic cancer cell panel viability, ATPlite luminescence, 48 h; series mostly up to 57.5 µM
How it was run: as §1

Measured: Potency
Potency is the fitted concentration of half-maximal effect.

CC(C)N(C[C@H]1O[C@@H](n2cnc3c(N)ncnc32)[C@H](O)[C@@H]1O)C1CC(CCc2nc3ccc(C(C)(C)C)cc3[nH]2)C1 (stereo partly drawn)
inactive: all assays above

COc1ccc(C[C@H](N)C(=O)N[C@H]2[C@@H](O)[C@H](n3cnc4c(N(C)C)ncnc43)O[C@@H]2CO)cc1
active: C33A 2820 nM | CAOV3 1120 nM | CASKI 1580 nM | Es-2 3160 nM | HeLa 2000 nM | Hek293T 2820 nM | JEG-3 3980 nM

CC(C)C(C#N)O[C@@H]1O[C@H](CO[C@@H]2OC[C@](O)(CO)[C@H]2O)[C@@H](O)[C@H](O)[C@H]1O (stereo partly drawn)
inactive: all assays above

C[C@H]1CC[C@@]2(OC1)O[C@H]1CC3C4CC=C5C[C@H](O)C[C@@H](O[C@@H]6O[C@@H](C)[C@H](O)[C@@H](O)[C@H]6O[C@@H]6O[C@@H](C)[C@H](O)[C@@H](O)[C@H]6O)[C@]5(C)C4CC[C@]3(C)[C@H]1[C@@H]2C (stereo partly drawn)
inactive: all assays above

CC1CCC2C(C(=O)O)=CC3CC(C)(C)CC132 (stereo not drawn)
inactive: all assays above

CC1CCC2C(C)(C)C(O)CCC2(C)C12Cc1c(O)cc3c(c1O2)CN(C(CCC(N)=O)C(=O)O)C3=O (stereo not drawn)
inactive: all assays above

CC1(C)O[C@]23C[C@H]1C[C@H](OC(=O)c1ccoc1)[C@]2(C)[C@@H](OC(=O)c1ccoc1)CCC3(C)O (stereo partly drawn)
inactive: all assays above

CCn1cc(C2=NOC(C(=O)Nc3c(C)n(C)n(-c4ccccc4)c3=O)C2)c(C)n1 (stereo not drawn)
inactive: all assays above

CC(C)c1nc(N(C)S(C)(=O)=O)nc(-c2ccc(F)cc2)c1/C=C/[C@@H](O)C[C@@H](O)CC(=O)O
inactive: all assays above

CC(=O)N1CCN(NC(=O)c2ccc(F)cc2)CC1
inactive: all assays above

O=C1C[C@@H](c2ccc(O)cc2)Oc2cc(O)ccc21
inactive: all assays above

Cc1onc(-c2ccccc2)c1C(=O)N[C@@H]1C(=O)N2[C@@H]1SC(C)(C)[C@@H]2C(=O)O
inactive: all assays above

COC(=O)C1C(CC(C)=O)C=CC(O)C12Oc1cc(C)cc(O)c1C2=O (stereo not drawn)
inactive: all assays above

C/C=C(\C)C(=O)O[C@H]1[C@@H](O[C@]2(COC(=O)CC(C)C)O[C@H](COC(=O)C(C)C)[C@@H](OC(C)=O)[C@@H]2O)O[C@H](COC(C)=O)[C@@H](O)[C@@H]1O
inactive: all assays above

CC1=C(C)C(=O)OC(C(C)C2C(O)CC3C4C5OC5C5(O)CC(OC6OC(CO)C(O)C(O)C6O)CC(O)C5(C)C4CCC32C)C1 (stereo not drawn)
inactive: all assays above

C/C=C/C=C/C=C/C(=O)O[C@@H]1[C@@H](OC)C2=C(C(=O)N(C(C)C(=O)O)C2)[C@@]2(C)CCCC(C)(C)[C@H]12 (stereo partly drawn)
inactive: all assays above

CC1=C(C)C(=O)OC(C(C)(O)C2CCC3C4CC=C5CC(OC6OC(COC7OC(CO)C(O)C(O)C7O)C(O)C(O)C6O)CC(O)C5(C)C4CCC32C)C1 (stereo not drawn)
inactive: all assays above

CC1=CC(=O)OC(C)(CC(C)(O)C(=O)O)C1 (stereo not drawn)
inactive: all assays above

C=C1[C@H]2[C@H](O[C@@H]3O[C@H](COC(=O)/C=C/c4cc(OC)c(O)c(OC)c4)[C@@H](O)[C@H](O)[C@H]3O)OC=C(C(=O)O)[C@H]2C[C@@H]1O
inactive: all assays above
